A selection: hits, their analogues and other compounds. The true share with any hit is near 1.2%.
NCOA3 inh – SRC3 coactivator transcriptional activity inhibitors, primary screen, cell-based, luminescence; inhibition, % at 3.6 µM; HEK293 GAL4-SRC3 luciferase reporter; AID 588352, 2011; Nuclear receptor coactivator 3 (Homo sapiens), Q9Y6Q9; 360,000 tested, 0.17% active;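 active = inhibition above a per-campaign cutoff, the mean of all compounds plus 3 SD, cut at about 60% in these data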;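 also: 0% = DMSO-treated cells and 100% = gossypol-treated cells at 36 µM; higher means less SRC3-driven luciferase light from the GAL4 reporter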
SRC2 inh – inhibition of GAL4-SRC2 driven luciferase reporter, primary screen, SRC2 inhibitor project, cell-based, luminescence | HEK293 GAL4-SRC2 luciferase reporter | inhibition, % at 9 µM | 370,000 tested, 0.17% active | AID 651957, 2012;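 active = inhibition above the mean inhibition of all tested compounds plus 3 SD, set per campaign, cut at about 52% in these data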;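 also: 0% = DMSO treated cells and 100% = cells given Gossypol at 36 µM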
LRH-1 inv ag – LRH-1 (NR5A2) inverse agonists, primary screen, cell-based, luminescence, HEK293T, StAR-luciferase reporter | 360,000 tested, 0.13% active | AID 602396, 2012 | inhibition, % at 3.6 µM | LRH-1 transfected, 24 h | Nuclear receptor subfamily 5 group A member 2 (Homo sapiens), O00482;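 active = inhibition above the mean inhibition of all tested compounds plus 3 SD, cut at about 73% in these data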;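 also: 0% = DMSO wells and 100% = reporter-only cells lacking LRH-1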
Efflux pump mplx – inhibitors of Candida efflux pumps in yeast, primary screen, S. cerevisiae, Nile Red, multiplex; S. cerevisiae Candida pump triplex; inhibition, % at 10 µM; 330,000 tested, 0.44% active; AID 485275, 2010;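 active = plate passing quality check with inhibition over a set limit, or well fluorescence over plate mean plus 4 SD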;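 also: Nile Red retained in pooled yeast measured as flow cytometry median fluorescence; 0% = buffer negative control and 100% = Enniatin B positive control; higher means more Nile Red kept so more efflux inhibition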
NR2F2 inh – NR2F2 transcriptional activity inhibitors, primary screen, cell-based, luciferase reporter, HEK293T, luminescence. HEK293T NGFI-A luciferase reporter. inhibition, % at 8.6 µM. 370,000 tested, 0.7% active;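 active = inhibition above a per-plate cutoff, mean inhibition of test wells between control levels plus 3 SD, cut at about 38% in these data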;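 also: cells cotransfected with COUP-TFII expression vector driving the NGFI-A reporter; 0% = median of COUP-TF2 test wells and 100% = reporter-only cells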
NCOA1 inh – SRC1 coactivator transcriptional activity inhibitors, primary screen, cell-based, luminescence | inhibition, % at 3.6 µM | 360,000 tested, 0.12% active | HEK293 GAL4-SRC1 luciferase reporter;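 active = inhibition above the campaign mean plus 3 SD, with each screening campaign given its own cutoff, cut at about 60% in these data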;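 also: 0% = DMSO treated cells and 100% = gossypol at 36 µM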
Starred values were filed as active, the others as inactive; i = inactive; x = no result given; ! = not confirmed by another sample.

SMILES	NCOA3 inh	SRC2 inh	LRH-1 inv ag	Efflux pump mplx	NR2F2 inh	NCOA1 inh
S=C(Nc1ccc(Cl)cc1)c1nc2ccccc2s1	-67	-33	-45	0	-23	-59
CCOc1ccc(S(=O)(=O)NCCN2CCOCC2)c2ccccc12	21	3	7	0	6	-15
CC1=[N+](C)c2c(ccc3cccnc23)C1(C)C	34	14	59	x	77*	18
CN1C2CCC1CC(NC(=O)CSc1ccc(Cl)cc1)C2 (centres undefined)	19	-7	-15	0	5	-19
Cc1ccc(C(C)C)c(OCc2ccc(C(=O)N/N=C/c3cccc(O)c3O)cc2)c1	65*	73*	3	0	15	50
COc1cc(/C=N/NC(=Nc2ccc(C)cc2)c2nc3ccccc3s2)ccc1O	85*	25	-14	0	28	84*
CCN(CC(=O)Nc1ccc(N2CCOCC2)cc1)C(=O)Cc1ccccc1	11	-17	-32	0	12	9
COC(=O)N(C)c1nc2ccccc2s1	-18	-30	-18	0	-35	-44
O=C(C1CCC(=O)N(C2CC2)C1)N(CCO)Cc1ccccc1 (centres undefined)	2	-12	20	0	12	23
Cc1ccccc1CSc1ncnc2ccccc12	24	9	15	0	7	-15
CCN(CC)c1ccc(C(NC(=O)C(C)C)c2ccc3cccnc3c2O)cc1 (centres undefined)	50	32	96*	x	-23	43
Cc1c(C(=O)N(Cc2ccc(F)cc2)C2CCS(=O)(=O)C2)oc2ccccc12 (centres undefined)	19	-4	94*	0	23	-30
Cc1ccc2nc(-c3ccccc3)cc(C(=O)N3CCN(c4ccccc4O)CC3)c2c1	7	6	6	0	-10	-19
CCCCC(=O)NC(c1ccc(Cl)cc1)c1ccc2cccnc2c1O (centres undefined)	50	18	84*	0	-9	44
C[n+]1c2cc(N)ccc2cc2ccc(N)cc21	-71	-229	74*!	x	-35	-111
CCOC(=O)c1ccc(N=Cc2cnc(N)nc2N)cc1	2	-8	88*	x	1	-2
Cc1nc2cc(-c3ccc(Cl)cc3)nn2c(C)c1CCC(=O)NC(C)c1ccc2c(c1)OCCO2 (centres undefined)	13	73*	2	0	26	17
O=C(NC1CCCCC1)C(c1cccnc1)N(C(=O)CCl)c1ccccc1Cl (centres undefined)	59	59*	58	0	9	51
Cc1cccc(CCN(C(=O)c2snc(C(N)=O)c2N)C(C(=O)NCC2CCCO2)c2ccc(F)cc2)c1 (centres undefined)	3	4	1	x	-11	-32
CC(=O)Nc1ccc(NC(=O)c2ccc(OCc3c(C)noc3C)cc2)cc1	-25	22	11	0	5	-2
Cc1ccc(S(=O)(=O)NC(CC(C)C)C(=O)NCC(c2ccco2)N2CCCCC2)cc1 (centres undefined)	72*	x	38	0	x	65*
O=C(Nc1ccc(NC(=O)c2ccco2)nc1)c1ccco1	-45	-4	-104	0	-45	-75
Cc1ccc(NC(=O)CSc2nnc(-c3cccnc3)s2)cc1	16	11	-5	0	-6	-20
Cc1oc2c(CN3CCC(C)CC3)c(O)ccc2c(=O)c1-c1ccccc1	8	-5	-1	0	20	-3
c1ccc(CNc2ncnc3sccc23)cc1	24	26	18	0	36	15
SMILES	NCOA3 inh	SRC2 inh	LRH-1 inv ag	Efflux pump mplx	NR2F2 inh	NCOA1 inh
CC(=O)NC(c1ccc(Cl)cc1Cl)c1ccc2cccnc2c1O (centres undefined)	23	23	88*	0	-9	40
CCOc1ccc(/C=C2\SC(=S)N(CCC(=O)O)C2=O)cc1	53	70*	7	0	23	32
COc1ccc(Br)cc1C(=O)Nc1ccccc1N1CCN(C(=O)c2ccccc2)CC1	3	0	-3	0	12	6
Cc1cc(/C=c2/sc3nc4ccccc4n3c2=O)c(C)n1-c1ccccn1	90*	79*	79*	1	101*	88*
O=C(CSc1nnc2c3c4c(sc3ncn12)CCCC4)NCc1ccco1	17	-29	-2	0	-15	7
Cc1ccccc1CN1CC2=C(CCN(Cc3ccccc3)C2=O)N2CCN=C12	62*	2	85*	x	37	49
CCN(CC)S(=O)(=O)c1cc(C(=O)Oc2cccc(-c3cnc4ccccc4n3)c2)ccc1OC	-41	-12	-12	0	12	-35
Cc1cc(C)c(C(=O)/C=C/c2cccc3ccccc23)c(=O)[nH]1	78*	66*	55	0	20	56
COc1cc2c(cc1OC)C(C)N(C(=O)c1cc3n(n1)C(C(F)(F)F)CC(c1ccco1)N3)CC2 (centres undefined)	11	-5	-21	0	10	-7
CC(=O)O[C@@H]1C[C@H]2C(C)(C)C(=O)C=C[C@]2(C)[C@H]2CC[C@@]3(C)[C@H](c4ccoc4)OC(=O)[C@H]4O[C@]43[C@@]21C	26	52*	31	0	30	24
CCOC(=O)c1ccc(N=CC2=C(O)CC(C)(C)CC2=O)cc1	4	4	-21	0	-11	-9
Cc1cccc(CC(C)NC(=O)CCc2nnc(-c3ccccc3)o2)n1 (centres undefined)	-8	5	2	0	-11	-8
NC(=O)C(C(=O)/C=C/c1ccc(Cl)cc1)=C1SCCS1	66*	-12	25	0	-14	44
O=C(N[C@H](Cc1ccccc1)C(=O)N1CCN(C(=O)N2CCOCC2)CC1)[C@H]1O[C@@H](n2ccc(=O)[nH]c2=O)[C@H](O)[C@@H]1O	x	-2	x	x	-15	x
CCOC(=O)CCSc1nc(C(C)(C)C)cc(C(F)(F)F)c1C#N	17	70*	1	0	-17	11
CC(=O)NC(c1ccc2ccccc2c1)c1ccc2cccnc2c1O (centres undefined)	42	27	90*	0	-19	48
O=C(CCc1nc2ccccc2c(=O)[nH]1)Nc1ccccc1N1CCCCC1	-38	-27	23	x	10	1
O=C(Nc1ccc(Cl)cc1)c1cccs1	-47	-69	-82	0	-27	-97
COc1ccc(/C=C2\Sc3ccc(C(=O)NC4CC4)cc3N(C)C2=O)cc1OC	-22	15	8	0	-10	-6
CC1(C)CC1C(=O)Nc1ccc([N+](=O)[O-])cc1Br (centres undefined)	2	4	5	0	2	-11
CCc1ccc(/C=C2\SC(=S)N(CCCC(=O)Nc3cc(C)on3)C2=O)cc1	1	77*	9	x	24	14
